An excerpt weighted towards active compounds, which were near 4% of everything screened.
Peg3 promoter = reduces Peg3 promoter-driven luciferase expression in HeLa | hit rate 1.7% among 360,000 | HeLa PEG-Prom luciferase reporter, luminescence, overnight | AID 588405 | inhibition, % at 20 µM;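 active means inhibition of at least 50% at 20 µM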
LMP1 NFkB inh = reduces LMP1-driven NF-kappaB luciferase signal | inhibition, % at 12.5 µM | hit rate 0.69% among 350,000 | LMP1-induced NF-kappaB luciferase reporter cells, luminescence; in the data active means inhibition above about 41%;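 further: 0% = neutral control wells and 100% = reference inhibitor control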
HIF-2a inh = inhibitors of HIF-2a; 786-0 RCC cells HIF-2a reporter, luciferase luminescence, overnight; inhibition, % at 18.8 µM; hit rate 0.72% among 360,000; AID 624352;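 active means inhibition of the luminescence signal of 40% or more relative to plate controls, in a single-dose primary screen at 18.75 µM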
TRPM1 prom inh = MITF TRPM1 promoter inhibition in SK-MEL-5 cells; SK-MEL-5 TRPM1 promoter luciferase, 24 h; inhibition, % at 12.5 µM; hit rate 0.83% among 330,000; AID 488899;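 active means mean inhibition across replicates of 60% or more, whatever share of single replicates reaches that level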
TROY signal inh = TROY signaling inhibition | Q293 LMP1-TROYcd NF-kB luciferase reporter, 4 h | inhibition, % at 10 µM | hit rate 0.98% among 360,000 | AID 1347056;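 active means compounds whose plate-normalised and pattern-corrected inhibition of the luciferase reporter signal at the single screening dose is 50% or more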
TWEAK-Fn14 inh = inhibitors of TWEAK-Fn14 interaction signaling; hit rate 2% among 360,000; inhibition, % at 10 µM; TWEAK-stimulated Fn14 reporter cells, luciferase luminescence, 8 h; in the data active means inhibition above about 50%
An asterisk follows results filed as active; u = inconclusive; x = no result shown.

SMILES | Peg3 promoter | LMP1 NFkB inh | HIF-2a inh | TRPM1 prom inh | TROY signal inh | TWEAK-Fn14 inh
CCOC(=O)CSc1nc2ccc(N)cc2s1 | -29 | 0 | -18 | 1 | -18 | 29
C/C(=N\Nc1ccc2nncn2n1)c1ccco1 | -11 | -9 | 5 | 5 | -8 | 12
CCOc1ccc(N(C)S(=O)(=O)c2ccc(C)c(C(=O)OCC(=O)c3c[nH]c4ccccc34)c2)cc1 | 28 | 1 | 5 | 30 | 23 | 79*
NS(=O)(=O)c1ccc(CCNC(=O)c2ccc[nH]c2=S)cc1 | -1 | -7 | 23 | 5 | 13 | 8
COC(=O)[C@H](CC(C)C)NC(=O)N1CCC(C)CC1 | 0 | -6 | 17 | 9 | 6 | -8
CCOC(=O)c1sc(NC(=O)CNCc2ccccn2)c(C(=O)OCC)c1C | 24 | 44* | 11 | 17 | -11 | -42
O=C(Nc1ccc(Cl)cc1)c1ccc(S(=O)(=O)N2CCOCC2)cc1 | -12 | 4 | -1 | 4 | 2 | 46
O=C(CN(c1cccc(Br)c1)S(=O)(=O)c1ccccc1)N/N=C/c1cc([N+](=O)[O-])ccc1O | 31 | -1 | 11 | 3 | 52* | -15
CCCNC(=O)c1ccccc1NS(=O)(=O)c1ccc(OC)c(OC)c1 | 14 | -10 | 15 | 3 | -2 | 3
Cc1nccn1CC(=O)N/N=C/c1cccs1 | 0 | -1 | 12 | -7 | -5 | 74*
C=CCn1c(SCC(=O)N2CCCCCC2)nc2ccccc2c1=O | 14 | 4 | 6 | -8 | 3 | 73*
COc1ccc(CCNC(=O)COc2cc(O)c3c(c2)OC(C)(C)CC3=O)cc1OC | -9 | -1 | 14 | -1 | 9 | -6
Cc1ccccc1NCc1ccc(O)c2ncccc12 | 31 | -10 | 16 | 54 | 21 | 59*
COc1ccc([C@H]2CN(Cc3ccccc3)C(=O)[C@@H]2CC(=O)Nc2ccccc2)cc1 | -31 | 5 | -107 | x | -34 | -29
CN(c1cccnc1)c1ncnc2[nH]ncc12 | -9 | 4 | 9 | -6 | -9 | -10
COc1ccc([C@@]23Oc4cc(OC)cc(OC)c4[C@]2(O)[C@H](O)[C@H](C(=O)N(C)C)[C@H]3c2ccccc2)cc1 | 97* | 82* | 56* | 66* | 34 | 87*
CN1CCN(CC(=O)Nc2nc3c(s2)CCCC3)CC1 | -3 | -1 | -8 | 6 | -14 | 2
CCCNC(=O)C1(C)CCN(C(=O)Cc2ccc3ccccc3c2)C1 (stereo not given) | 5 | x | 7 | x | 6 | 5
CCCCn1c2nc3ccccc3nc2c2c(=O)n(C(C)CC)cnc21 (stereo not given) | 33 | -7 | 8 | 4 | -22 | 20
O=C(Cn1cnc2c(nnn2Cc2ccc(Cl)cc2)c1=O)N1CCN(c2ccccc2)CC1 | 16 | 7 | 15 | x | 15 | 23
CC(C)C[C@H]1CNC(=S)N1C[C@H]1CCCN1C[C@H](Cc1ccc(O)cc1)N1C[C@H](Cc2ccc(O)cc2)N(CCc2ccccc2)C1=S | 94* | x | -22 | x | 12 | 18
Cc1c(/C=N/n2cnnc2)c2ccccc2n1CCOc1ccc(Cl)cc1 | 21 | 4 | 11 | 0 | 54* | 48
COc1ccc(Cc2c(C(C)(C)C)nc3ccc(Br)cn23)c(C)c1 | -13 | x | -24 | x | 93* | 2
O=C(Nc1ccc(Cl)cc1)c1ccco1 | -195 | 57* | -220 | -42 | -32 | -5
O=C(/C=C/Nc1ccc(F)cc1F)c1ccco1 | -13 | 15 | -73 | -2 | -13 | 73*
SMILES | Peg3 promoter | LMP1 NFkB inh | HIF-2a inh | TRPM1 prom inh | TROY signal inh | TWEAK-Fn14 inh
CCC(CC)C(=O)Nc1ccc(Sc2ccc([N+](=O)[O-])cc2)cc1 | 23 | 0 | -35 | 5 | 55* | 41
Cn1c(=O)cc(SCC(=O)NCc2ccco2)c2ccccc21 | 6 | 3 | -7 | -2 | -2 | 7
CCN(CC)c1ccc(-c2c(C#N)c(N)nc(OC)c2C#N)cc1 | 53* | 0 | 12 | 5 | 15 | -23
CCCN1CCC(N(CCc2ccccc2)Cc2ccccc2)CC1 | -4 | -13 | 9 | -10 | -12 | 9
COc1ccc(-c2csc3ncn(Cc4ccccc4)c(=O)c23)cc1 | 30 | 2 | 26 | x | -7 | 91*
O=c1oc2ccc(C#CC3(O)CCCCC3)cc2cc1-n1cc(-c2ccccn2)nn1 | 23 | 9 | 36 | 19 | 41 | 58*
COc1ccc(N(C)C(=O)c2cc3c(s2)-c2ccc(Cl)cc2S(=O)(=O)C3)c(OC)c1 | -1 | 11 | 17 | 48 | 31 | 71*
Cc1ccc(C(=O)CSc2cnc3ccccc3n2)cc1C | -143 | -6 | -8 | -10 | 76* | 89*
COc1ccc(CCCC(=O)Nc2ccc(F)cc2)cc1 | -1 | -1 | 3 | 1 | -20 | 42
CCCOc1ccc(F)cc1-c1cc(C(=O)Nc2ccc(C)c(NS(C)(=O)=O)c2)[nH]n1 | 50 | x | 7 | x | 41 | 59*
CCn1c(=N)n(CC(=O)c2ccc(Cl)c(Cl)c2)c2ccccc21 | 99* | -45 | -136 | -5 | -25 | -4
Cc1nn(CC(=O)NCCCN2C(C)CCCC2C)c(=O)c2cc3occc3n12 (stereo not given) | 3 | 5 | 7 | -6 | 14 | 0
Clc1ccc(Cn2cc(/C=N/n3cnnc3)c3ccccc32)c(Cl)c1 | 44 | -2 | 24 | 16 | 46 | 54*
Nc1c(C(=O)Nc2ccc(Cl)c(C(=O)O)c2)sc2nc3c(cc12)CCCC3 | 6 | 9 | 2 | 14 | 3 | 13
Cc1ccc(CNC(=O)C2CCC(=O)N(CCc3cccc(F)c3)C2)cc1 (stereo not given) | 6 | -9 | -1 | -4 | 1 | -6
CC(C)(C)n1[nH]c2c3c(ccc2c1=O)C(=O)c1ccccc1C3=O | -27 | -24 | -33 | u | 45 | 64*
CCOC(=O)CSCC(NC(=O)OC(C)(C)C)C(=O)OCC (stereo not given) | 7 | 7 | 41* | 13 | -1 | -2
COc1ccc(-c2sc3ccc(OC)cc3c2-c2ccc(OCCN3CCOCC3)cc2)cc1 | 21 | 0 | 4 | -14 | 11 | -3
C[C@H]1CN([C@@H](C)CO)S(=O)(=O)c2ccc(C#Cc3ccccn3)cc2O[C@@H]1CN(C)C(=O)C1CC1 | -17 | -8 | 5 | x | 19 | -9
Cc1cccc(NC(=O)CSc2nnc(-c3cc(C)n(-c4ccccc4)c3C)o2)c1C | -43 | 4 | -53 | -4 | 44 | 3
Cc1ccccc1OC(C)C(=O)Nc1ccc(S(=O)(=O)Nc2nccs2)cc1 (stereo not given) | 16 | 4 | 14 | -7 | 17 | 25
CCOC(=O)c1oc2ccc(OC)cc2c1NC(=O)CN1CCN(C)CC1 | 5 | -10 | -7 | -4 | 5 | -2
COC(=O)c1cccc(NC(=O)/C=C/c2ccc3c(c2)OCO3)c1 | -140 | 33 | 50* | 4 | 18 | 38
